Measurements taken from ChEMBL document CHEMBL3988442, “University of Dundee, Small-Polar-MMV Screening Library” (2021).
For some assays here: Entries with a potency or affinity are not part of this list.

Key:
Set-up in all cases: scale not given: direction of the effect not stated beside the values
[1] = target: Protein translocase subunit SecA (Escherichia coli (strain K12)) (UniProt P10408); test: Assay to Identify E. coli SecA ATPase Inhibitors; type: functional; conditions: 30 µM
[2] = target: T1, Ubiquitin-activating enzyme e1, putative (Leishmania donovani (strain BPK282A1)) (UniProt E9BSI1); test: Leishmania donovani Ubiquitin Activating Enzyme (LdE1); type: functional; conditions: 30 µM
T1 sequence (whole entry): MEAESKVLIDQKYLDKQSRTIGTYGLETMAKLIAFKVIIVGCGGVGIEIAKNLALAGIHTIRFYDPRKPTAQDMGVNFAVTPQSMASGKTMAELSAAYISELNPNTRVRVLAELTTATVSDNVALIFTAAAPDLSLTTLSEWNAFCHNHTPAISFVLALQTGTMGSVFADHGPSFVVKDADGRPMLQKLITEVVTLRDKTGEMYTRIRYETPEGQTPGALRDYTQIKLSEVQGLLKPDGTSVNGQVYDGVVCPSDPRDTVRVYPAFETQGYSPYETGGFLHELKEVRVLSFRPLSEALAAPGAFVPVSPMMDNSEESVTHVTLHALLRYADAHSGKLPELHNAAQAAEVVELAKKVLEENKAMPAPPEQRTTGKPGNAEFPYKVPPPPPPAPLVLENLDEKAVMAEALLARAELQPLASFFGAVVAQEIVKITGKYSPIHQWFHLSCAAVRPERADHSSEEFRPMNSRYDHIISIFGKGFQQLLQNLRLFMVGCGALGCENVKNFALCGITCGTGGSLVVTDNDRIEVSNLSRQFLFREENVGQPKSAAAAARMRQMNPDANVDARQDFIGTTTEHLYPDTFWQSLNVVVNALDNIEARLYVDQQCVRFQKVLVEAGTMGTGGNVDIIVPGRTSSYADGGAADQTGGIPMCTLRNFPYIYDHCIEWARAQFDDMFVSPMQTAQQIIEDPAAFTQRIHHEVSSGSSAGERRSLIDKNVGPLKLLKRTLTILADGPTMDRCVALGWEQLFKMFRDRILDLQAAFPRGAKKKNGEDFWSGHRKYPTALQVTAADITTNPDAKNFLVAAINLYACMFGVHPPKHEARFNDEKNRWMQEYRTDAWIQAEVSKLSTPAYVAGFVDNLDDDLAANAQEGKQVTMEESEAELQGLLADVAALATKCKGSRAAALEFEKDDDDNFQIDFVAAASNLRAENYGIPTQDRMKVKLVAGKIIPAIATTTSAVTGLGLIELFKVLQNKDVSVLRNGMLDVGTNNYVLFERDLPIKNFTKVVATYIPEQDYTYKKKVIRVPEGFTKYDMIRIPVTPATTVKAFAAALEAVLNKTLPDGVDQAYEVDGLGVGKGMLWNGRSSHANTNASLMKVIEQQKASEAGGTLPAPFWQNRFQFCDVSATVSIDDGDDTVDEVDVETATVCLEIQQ

[3] = target: AMP-activated protein kinase, AMPK (Homo sapiens) (UniProt P54646+O43741+P54619+Q9UGJ0+Q9Y478+Q13131+Q9UGI9); test: AMP-dependent Kinase enzyme assay. An in vitro enzyme assay that detects ADP turnover that is directly proportional to AMPK activity. This uses naive AMPK that is activated during the assay with MK-8722; type: functional; conditions: 30 µM
[4] = target: Sialic acid-binding Ig-like lectin 9 (Homo sapiens) (UniProt Q9Y336); test: Hs-Siglec9 ALPHAscreen SOP 20170721; conditions: 10 µM
Sequence of Sialic acid-binding Ig-like lectin 9 (Homo sapiens) (Q9Y336 whole entry): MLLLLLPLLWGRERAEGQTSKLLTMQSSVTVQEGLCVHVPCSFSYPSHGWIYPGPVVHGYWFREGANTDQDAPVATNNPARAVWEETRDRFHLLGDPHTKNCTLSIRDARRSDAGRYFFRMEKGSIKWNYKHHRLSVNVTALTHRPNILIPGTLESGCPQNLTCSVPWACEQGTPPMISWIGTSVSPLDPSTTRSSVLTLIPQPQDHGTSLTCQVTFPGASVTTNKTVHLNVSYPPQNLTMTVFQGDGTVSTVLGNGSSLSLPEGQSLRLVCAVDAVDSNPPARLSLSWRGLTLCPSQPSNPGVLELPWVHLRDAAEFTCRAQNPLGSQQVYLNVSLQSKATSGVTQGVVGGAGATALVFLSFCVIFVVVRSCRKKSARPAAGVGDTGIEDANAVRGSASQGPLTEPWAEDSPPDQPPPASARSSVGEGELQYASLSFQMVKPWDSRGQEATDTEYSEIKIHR

[5] = test system: Trypanosoma cruzi; test: Trypanosoma cruzi phosphomannomutase and mannose-1-phosphate guanylyltransferase assay; type: functional; conditions: 10 µM
[6] = target: T2, Arginase-2, mitochondrial (Homo sapiens) (UniProt P78540); test: in vitro enzyme assay to detect the production of urea directly proportional to the activity of Arginase II; type: functional; conditions: 33.3 µM; note: in the data most compounds retested in dose-response had high values
T2 sequence (whole entry): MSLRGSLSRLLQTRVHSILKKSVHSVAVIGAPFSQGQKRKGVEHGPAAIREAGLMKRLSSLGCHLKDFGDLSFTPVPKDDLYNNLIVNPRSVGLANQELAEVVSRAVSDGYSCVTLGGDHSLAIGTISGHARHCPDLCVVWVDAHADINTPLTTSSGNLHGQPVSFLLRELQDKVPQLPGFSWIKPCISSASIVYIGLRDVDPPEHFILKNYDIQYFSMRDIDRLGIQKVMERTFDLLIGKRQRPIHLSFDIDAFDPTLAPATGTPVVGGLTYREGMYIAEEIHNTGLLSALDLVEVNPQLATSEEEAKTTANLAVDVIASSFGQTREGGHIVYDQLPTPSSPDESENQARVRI

[7] = target: T3, Proteasome subunit beta (Trypanosoma cruzi) (UniProt O96673); test: Trypanosoma cruzi proteasome chymotrypsin-like activity (TcProtChymo) assay.; note: in the data most compounds retested in dose-response had high values; type: functional; conditions: 9.37 µM
T3 sequence (whole entry): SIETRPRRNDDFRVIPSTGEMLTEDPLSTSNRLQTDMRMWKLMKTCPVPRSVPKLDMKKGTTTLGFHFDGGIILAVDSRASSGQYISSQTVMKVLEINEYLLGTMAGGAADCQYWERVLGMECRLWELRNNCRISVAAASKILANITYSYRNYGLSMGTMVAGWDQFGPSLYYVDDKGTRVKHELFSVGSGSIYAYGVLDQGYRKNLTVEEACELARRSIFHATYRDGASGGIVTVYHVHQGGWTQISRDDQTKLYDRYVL

[8] = species on record: Homo sapiens; test: To identify inhibition of the IFN signalling (Jak-Stat) pathway via expression of an eGFP reporter gene under the control of an IFN-stimulated response element (ISRE) containing MxA promoter.; type: functional; conditions: 30 µM
[9] = target: T4, Tyrosyl-tRNA synthetase, putative (Trypanosoma cruzi (strain CL Brener)) (UniProt Q4DSP6); test: Trypanosoma cruzi tyrosyl tRNA synthetase (TcYRS) _High Tyrosine SOP; type: functional; conditions: 30 µM; note: in the data most compounds retested in dose-response had high values
T4 sequence (whole entry): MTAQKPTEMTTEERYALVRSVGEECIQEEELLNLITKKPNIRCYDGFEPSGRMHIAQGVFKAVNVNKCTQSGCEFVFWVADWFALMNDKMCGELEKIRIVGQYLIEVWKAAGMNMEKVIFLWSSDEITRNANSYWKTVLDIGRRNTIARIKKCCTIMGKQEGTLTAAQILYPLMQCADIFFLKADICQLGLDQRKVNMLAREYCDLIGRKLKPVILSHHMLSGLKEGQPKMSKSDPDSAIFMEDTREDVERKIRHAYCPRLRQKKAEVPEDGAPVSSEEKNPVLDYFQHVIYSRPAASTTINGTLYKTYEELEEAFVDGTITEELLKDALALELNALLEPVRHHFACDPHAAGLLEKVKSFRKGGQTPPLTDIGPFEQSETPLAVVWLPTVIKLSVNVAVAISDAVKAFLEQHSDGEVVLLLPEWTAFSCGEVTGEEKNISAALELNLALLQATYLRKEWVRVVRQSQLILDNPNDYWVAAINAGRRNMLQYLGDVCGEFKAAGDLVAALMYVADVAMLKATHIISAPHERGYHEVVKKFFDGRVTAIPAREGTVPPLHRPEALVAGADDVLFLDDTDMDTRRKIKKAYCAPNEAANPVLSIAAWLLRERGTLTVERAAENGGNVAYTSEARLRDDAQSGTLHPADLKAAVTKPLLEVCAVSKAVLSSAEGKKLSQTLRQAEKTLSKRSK

[10] = target: T4, Tyrosyl-tRNA synthetase, putative (Trypanosoma cruzi (strain CL Brener)); test: Trypanosoma cruzi tyrosyl tRNA synthetase (TcYRS) SOP; type: functional; conditions: 30 µM
[11] = target: Chromo domain-containing protein 1 (Saccharomyces cerevisiae (strain ATCC 204508 / S288c) (Baker's yeast)) (UniProt P32657); test: ScCHD-1 Enzyme Inhibition Assay; type: functional; conditions: 30 µM; note: in the data most compounds retested in dose-response had high values
Sequence of Chromo domain-containing protein 1 (Saccharomyces cerevisiae (strain ATCC 204508 / S288c) (Baker's yeast)) (P32657 whole entry, the tested form may be a part): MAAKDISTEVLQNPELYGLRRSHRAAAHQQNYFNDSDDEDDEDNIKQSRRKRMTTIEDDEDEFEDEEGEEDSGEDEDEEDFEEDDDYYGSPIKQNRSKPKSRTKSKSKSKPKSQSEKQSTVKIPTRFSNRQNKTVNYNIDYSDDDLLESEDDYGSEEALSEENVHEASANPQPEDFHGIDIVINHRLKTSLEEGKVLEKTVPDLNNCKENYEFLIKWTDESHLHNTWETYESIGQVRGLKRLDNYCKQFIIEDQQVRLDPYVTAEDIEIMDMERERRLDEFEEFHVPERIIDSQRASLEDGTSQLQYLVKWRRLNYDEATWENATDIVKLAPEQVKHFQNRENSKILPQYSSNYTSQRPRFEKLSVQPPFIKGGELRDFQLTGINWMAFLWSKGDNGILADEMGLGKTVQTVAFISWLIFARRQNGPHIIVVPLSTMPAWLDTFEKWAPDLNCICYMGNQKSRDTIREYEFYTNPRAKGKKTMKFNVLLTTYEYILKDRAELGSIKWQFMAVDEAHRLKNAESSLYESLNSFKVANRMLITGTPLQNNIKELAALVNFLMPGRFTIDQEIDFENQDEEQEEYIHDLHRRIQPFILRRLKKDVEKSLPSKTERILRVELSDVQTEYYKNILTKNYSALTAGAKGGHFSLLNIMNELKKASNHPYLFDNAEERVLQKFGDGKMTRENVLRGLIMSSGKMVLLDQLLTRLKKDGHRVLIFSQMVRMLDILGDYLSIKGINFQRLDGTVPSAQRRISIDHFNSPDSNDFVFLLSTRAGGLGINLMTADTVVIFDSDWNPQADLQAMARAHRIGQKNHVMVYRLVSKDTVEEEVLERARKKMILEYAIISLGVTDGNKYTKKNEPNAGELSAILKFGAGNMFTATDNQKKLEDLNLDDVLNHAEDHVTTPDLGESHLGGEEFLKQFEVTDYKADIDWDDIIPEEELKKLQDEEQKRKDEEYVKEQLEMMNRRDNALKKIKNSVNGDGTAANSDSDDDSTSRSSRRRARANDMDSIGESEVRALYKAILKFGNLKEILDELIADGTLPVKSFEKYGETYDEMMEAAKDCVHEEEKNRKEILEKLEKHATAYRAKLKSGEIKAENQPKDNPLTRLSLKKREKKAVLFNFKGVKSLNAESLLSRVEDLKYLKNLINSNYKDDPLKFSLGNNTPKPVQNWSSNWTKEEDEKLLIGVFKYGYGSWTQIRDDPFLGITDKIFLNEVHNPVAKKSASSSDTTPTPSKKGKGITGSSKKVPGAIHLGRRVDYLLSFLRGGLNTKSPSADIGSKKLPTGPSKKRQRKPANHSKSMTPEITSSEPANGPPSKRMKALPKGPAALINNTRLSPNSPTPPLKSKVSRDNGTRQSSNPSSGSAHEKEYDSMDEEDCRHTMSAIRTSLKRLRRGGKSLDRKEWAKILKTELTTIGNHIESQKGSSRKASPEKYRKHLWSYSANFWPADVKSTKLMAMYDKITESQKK

Sequence of Protein translocase subunit SecA (Escherichia coli (strain K12)) (P10408 whole entry): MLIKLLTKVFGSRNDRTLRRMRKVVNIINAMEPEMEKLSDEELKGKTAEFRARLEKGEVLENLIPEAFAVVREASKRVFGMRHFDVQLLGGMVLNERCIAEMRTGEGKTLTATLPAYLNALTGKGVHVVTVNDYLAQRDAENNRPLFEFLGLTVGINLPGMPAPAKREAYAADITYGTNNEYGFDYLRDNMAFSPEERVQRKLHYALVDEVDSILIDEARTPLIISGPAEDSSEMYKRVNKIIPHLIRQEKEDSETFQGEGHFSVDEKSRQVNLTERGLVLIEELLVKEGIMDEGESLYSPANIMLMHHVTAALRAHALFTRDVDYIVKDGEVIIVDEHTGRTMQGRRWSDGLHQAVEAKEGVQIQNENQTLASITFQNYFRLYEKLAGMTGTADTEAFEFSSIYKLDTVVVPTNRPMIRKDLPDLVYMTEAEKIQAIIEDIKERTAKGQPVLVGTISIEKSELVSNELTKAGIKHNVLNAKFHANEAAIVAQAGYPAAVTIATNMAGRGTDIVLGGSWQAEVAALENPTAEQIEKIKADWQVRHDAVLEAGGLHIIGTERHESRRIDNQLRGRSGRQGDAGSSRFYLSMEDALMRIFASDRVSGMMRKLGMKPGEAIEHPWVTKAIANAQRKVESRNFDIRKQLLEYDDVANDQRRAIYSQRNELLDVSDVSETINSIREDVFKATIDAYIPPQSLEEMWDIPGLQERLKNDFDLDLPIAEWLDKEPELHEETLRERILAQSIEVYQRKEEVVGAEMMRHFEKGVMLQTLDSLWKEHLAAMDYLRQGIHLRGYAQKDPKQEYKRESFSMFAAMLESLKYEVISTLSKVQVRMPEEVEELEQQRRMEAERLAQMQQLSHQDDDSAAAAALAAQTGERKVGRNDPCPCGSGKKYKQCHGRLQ

SMILES | Percent Effect [1] | Percent Effect [2] | Percent Effect [3] | Percent Effect [4] | Percent Effect [5] | Percent Effect [6] | Percent Effect [7] | Percent Effect [8] | Percent Effect [9] | Percent Effect [10] | Percent Effect [11]
COC(=O)C(NC(=O)COC1CCCC1)c1cc(F)ccc1F (stereo unspecified) | -6.55% | 7.79% | -4.98% | 20.1% | 5.06% | -7.83% | 2.7% | -0.885% | 4.85% | 21.9% | -9.9%
Cc1cc(NC(=O)CN2CCOC(Cn3cccn3)C2)n(C)n1 (stereo unspecified) | -5.44% | 0% | 5.74% | -1.25% | 1.27% | -1.05% | -1.86% | 15.9% | 2.86% | 9.41% | -16.3%
CS(=O)(=O)NCC1CCCN(C(=O)Nc2ccccc2Cl)C1 (stereo unspecified) | -1.65% | 13.2% | 8.6% | 0.518% | 1.66% | -5.92% | 15.2% | 29.4% | 7.45% | 18.2% | -7.52%
Cc1cccc(-c2noc(CN3CCCC(Cn4cncn4)C3)n2)c1 (stereo unspecified) | -6.12% | 20.2% | -9.05% | 10.8% | 8.59% | 3.04% | 5.16% | 5.05% | 6.4% | 21.5% | -4.86%
Cc1ccc(-n2nnc(C(=O)NS(C)(=O)=O)c2C2CC2)cc1 | -1.84% | 0% | -7.9% | 0.772% | 7.52% | -1.66% | -0.179% | 12.9% | 2.97% | 13.4% | 3.65%
CC(NC(=O)N1CCCN(Cc2cccs2)CC1)c1cccnc1 (stereo unspecified) | -0.761% | 18.4% | -1.54% | -0.0672% | 5.64% | 10.3% | 8.02% | -11.5% | 5.39% | 21.9% | -12%
CO[C@@H]1CC[C@H]2[C@H]1OCCN2C(=O)COc1ccc(F)cc1 | 0.9% | -2.7% | 12.4% | 0.225% | -4.01% | 3.5% | 15.3% | 3.76% | 4.32% | -2.56% | 0.177%
COc1ccc(C(C(=O)O)N2CCCN(C3CCCC3)CC2)cc1OC (stereo unspecified) | -8.69% | 0% | -2.66% | -4.35% | -3.81% | -2.23% | -0.429% | 16% | -9.68% | -1.24% | -4.58%
c1cnn(CCN2CCOC(Cn3cncn3)C2)c1 (stereo unspecified) | -1.82% | 17.7% | -6.27% | -8.37% | -0.283% | 3.8% | 14.3% | -0.00724% | 10.3% | 24.1% | -9.31%
Cn1ccc(C(=O)N2CCN(CCc3ccccc3)CC2)cc1=O | -5.05% | 11.4% | 1.25% | -2.05% | -1.74% | 3.23% | 13% | 6.37% | 12.5% | 17.7% | -7.93%
O=C1CC[C@@H]2[C@@H](CCN2C(=O)c2ccsc2)N1CC1CC1 | -4.27% | -2.7% | 6.58% | -0.934% | 4.2% | 2.23% | 21.4% | -14.4% | 4.32% | 7.69% | 2.18%
Cc1cc(N2CCC3(CCC(=O)N(CC4CC4)C3)CC2)nc(N)n1 | -4.29% | 5.41% | -2.2% | 5.16% | -0.88% | -1.74% | 8.15% | 7.43% | 9.68% | 8.64% | -3.15%
COc1ccccc1OCCN1CCC(N2CCNC2=O)CC1 | -6.27% | 5.41% | 1.68% | 3.47% | -5.66% | 3.51% | 12% | 18.9% | -3.96% | -13.4% | 0.174%
c1coc(-c2nnc(CN3CCCC(CN4CCCCCC4)C3)o2)c1 (stereo unspecified) | -4.64% | 7.89% | 0.651% | 1.71% | 8.67% | -7.1% | -1.25% | 4.66% | 5.32% | 10.4% | -3.8%
CCOCC1CN(C(=O)N(C)C)Cc2nn(C)cc21 (stereo unspecified) | -3.04% | 8% | -0.352% | 2.29% | -0.579% | -40.3% | 8.03% | -8.7% | 1.04% | 10% | -7.3%
CCc1cccc(N2CCC(NC(=O)c3cc[nH]n3)CC2)c1 | -4.19% | 6.33% | 8.15% | -6.72% | -3.59% | -5.38% | 11.2% | 28.6% | 2.08% | 5.06% | -20.9%
